Records with an inconclusive call do not appear. Calls of active or inactive are those of the source. The call rests on the fitted dose curve.
On the % scale 0 is the no-effect control and ±100 the full control effect.

One test deals with Acetylcholinesterase (Homo sapiens) (UniProt P22303). Briefly: Acetylcholinesterase (AChE) small molecule antagonists: fluorescence cell-based qHTS assay (AID 1347398). Further: nearly all actives have a fitted effect of over 50% in size. Further: potency means the concentration at half of the fitted maximal effect. The note with it: SH-SY5Y cells; Potency: AChE activity; outcome: AChE activity; series mostly up to 115 µM; activity change, negative = inhibition: at the top concentration. Summed up: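 Homogeneous quantitative HTS format. SH-SY5Y cells seeded at 2,000 per well settle overnight at 37 C. Compound pretreatment runs 30 min (37 C, 5% CO2); substrate/probe mix then reacts 40 min at RT before reading 490/520 nm.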
Sequence of Acetylcholinesterase (Homo sapiens) (P22303 whole entry, looked up): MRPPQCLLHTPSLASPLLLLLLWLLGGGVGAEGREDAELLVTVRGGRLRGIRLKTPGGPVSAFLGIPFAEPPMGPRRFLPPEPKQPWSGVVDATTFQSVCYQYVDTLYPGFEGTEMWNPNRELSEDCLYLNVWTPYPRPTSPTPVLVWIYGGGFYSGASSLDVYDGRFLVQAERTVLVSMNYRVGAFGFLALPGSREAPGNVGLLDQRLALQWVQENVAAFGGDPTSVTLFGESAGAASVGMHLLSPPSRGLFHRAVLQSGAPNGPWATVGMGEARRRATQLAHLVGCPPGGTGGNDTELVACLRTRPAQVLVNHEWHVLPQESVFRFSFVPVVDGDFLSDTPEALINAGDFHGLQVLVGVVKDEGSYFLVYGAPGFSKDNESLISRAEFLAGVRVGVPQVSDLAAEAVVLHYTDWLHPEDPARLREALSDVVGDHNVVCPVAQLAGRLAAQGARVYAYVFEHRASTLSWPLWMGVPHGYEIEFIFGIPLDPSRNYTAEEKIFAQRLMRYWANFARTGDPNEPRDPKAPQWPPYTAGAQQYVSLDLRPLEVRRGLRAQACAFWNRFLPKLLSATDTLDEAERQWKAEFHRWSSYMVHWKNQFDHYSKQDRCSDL
As to `CC1(C)C2=CCCC(C)(C)[C@]23CC[C@H]1C3`, the “activity change, negative = inhibition” value is -1.56% (inactive).
As to `CCCCCOC(=O)Nc1nc(=O)n([C@@H]2O[C@H](C)[C@@H](O)[C@H]2O)cc1F`, the “activity change, negative = inhibition” value was -6.3% [at 53.7 µM] (inactive).
Turning to `NC(CSCC(=O)O)C(=O)O` (stereo not given), the “activity change, negative = inhibition” value was 10.8% [at 53.7 µM] (inactive).
Turning to `CN(C/C=C/C#CC(C)(C)C)Cc1cccc2ccccc12`, the “activity change, negative = inhibition” value is -15.2% [at 53.7 µM] (inactive).
Take `CC1=C(/C=C/C(C)=C/C=C/C(C)=C/C(=O)Nc2ccc(O)cc2)C(C)(C)CCC1`: the Potency is 13.8 µM (active).
In the case of `C=C(C)C(=O)O`, the Potency result was “inactive”.
In the case of `CCCc1c2oc(C(=O)O)cc(=O)c2cc2c(=O)cc(C(=O)O)n(CC)c12`, the “activity change, negative = inhibition” value was 9.92% [at 53.7 µM] (inactive).
With `CCN(CC)CCOC(=O)C(c1ccccc1)C1CCCCC1` (stereo not given), the “activity change, negative = inhibition” value is -20.1% [at 53.7 µM] (inactive).
On the same count and under the same terms, the value for `CCCCCCCC/C=C\CCCCCCCC(=O)OC` was -19.7% (inactive); that for `NCCCN(CCO)CCO` was -15.8% (inactive); that for `CNC(=O)c1cc(Oc2ccc(NC(=O)Nc3ccc(Cl)c(C(F)(F)F)c3)cc2)ccn1` was 10.8% [at 53.7 µM] (inactive).
`FB(F)F`: the “activity change, negative = inhibition” value is -1.36% (inactive).
As to `Nc1ccc(N=Nc2ccccc2)c(N)n1`, the Potency entry was “inactive”.
With `CN(C)CCOC(c1ccccc1)c1ccc(Br)cc1` (stereo not given), the “activity change, negative = inhibition” value is -14% [at 53.7 µM] (inactive).
On to `CCn1ccc(NS(=O)(=O)c2ccc(N)cc2)nc1=O`, for which the “activity change, negative = inhibition” value is -0.734% [at 53.7 µM] (inactive).
As to `N/C(=N\N=C\c1ccc(Cl)cc1)N/N=C/c1ccc(Cl)cc1`, the “activity change, negative = inhibition” value is 0.395% [at 53.7 µM] (inactive).
For `CC(C)N(C)C`, the “activity change, negative = inhibition” value is 0.004% (inactive).
For `CN1CCN(C2Cc3ccccc3Sc3ccc(Cl)cc32)CC1` (stereo not given), the “activity change, negative = inhibition” value is -21.1% [at 53.7 µM] (inactive).
As for `O=S(=O)(O)c1ccc2ccccc2c1`, the Potency result is “inactive”.
For the molecule `COc1ccccc1N1CCN(CCCCNC(=O)c2ccc(-c3ccc(C(C)=O)cc3)cc2)CC1`, the “activity change, negative = inhibition” value is -1.33% [at 53.7 µM] (inactive).
Consider `CCN(CC#N)c1cccc(C)c1`, for which the “activity change, negative = inhibition” value is -3.11% (inactive).
Take `COc1ccc2[nH]cc(CCNC(C)=O)c2c1`: the Potency entry was “inactive”.
Regarding `Cc1cc(SC2=C(O)C[C@@](CCc3ccc(N)cc3)(C(C)C)OC2=O)c(C(C)(C)C)cc1CO`, the “activity change, negative = inhibition” value was -0.34% (inactive).
For `NC(=O)NC(=O)Cc1ccccc1`, the “activity change, negative = inhibition” value is 6.58% [at 53.7 µM] (inactive).
Turning to `C1CCCNCC1`, the Potency entry is “inactive”.
Regarding `CN=C(NC#N)NCCSCc1nc[nH]c1C`, the Potency result is “inactive”.
On to `NC[C@H](O)c1ccc(O)c(O)c1`, for which the Potency entry was “inactive”.
In the case of `CN1CC(=O)N/C1=N/C(=O)Nc1cccc(Cl)c1`, the “activity change, negative = inhibition” value is 3.38% [at 53.7 µM] (inactive).
On to `O=C1CC2CC1C1CCCC21` (stereo not given), for which the “activity change, negative = inhibition” value is 1.83% (inactive).
With `C=C(C)C(=O)OCC(C)C`, the Potency entry was “inactive”.
Still for that read-out and setting: as for `CC1=CC(=O)CC(C)(C)C1`, the entry is “inactive”.
On to `N#C[C@@H]1CC(F)(F)CN1C(=O)CNC1CC2CCC(C1)N2c1ncccn1` (stereo not given in full), for which the “activity change, negative = inhibition” value was -10.4% (inactive).
Consider `COc1ccc2c(c1)c(CC(=O)OC/C=C(\C)CC/C=C(\C)CCC=C(C)C)c(C)n2C(=O)c1ccc(Cl)cc1`, for which the “activity change, negative = inhibition” value is -16.7% [at 53.7 µM] (inactive).
Regarding `CCC(=O)c1cccc(Cl)c1`, the “activity change, negative = inhibition” value was -0.172% (inactive).
Same read-out and setting: as for `CCCCCCCCCCCC[N+](C)(C)CC(=O)[O-]`, the figure is 5.24% (inactive).
With `[O-]/[N+](=N\O)c1ccccc1`, the Potency entry is “inactive”.
Consider `Cc1c(F)c(N2CCNC(C)C2)cc2c1c(=O)c(C(=O)O)cn2C1CC1` (stereo not given), for which the “activity change, negative = inhibition” value was 1.3% [at 53.7 µM] (inactive).
On the same count and under the same terms, the value for `CNS(=O)(=O)CCc1ccc2[nH]cc(C3CCN(C)CC3)c2c1` was 1.25% [at 53.7 µM] (inactive); that for `CC(=O)O[C@H]1CC[C@@]2(C)C(=CC[C@@H]3[C@@H]2CC[C@]2(C)C(C(C)=O)=CC[C@@H]32)C1` was 1.41% [at 53.7 µM] (inactive).
Turning to `O=C1OCCN1/N=C/c1ccc([N+](=O)[O-])o1`, the “activity change, negative = inhibition” value is -11.8% [at 53.7 µM] (inactive).

A further test shares this target. Put plainly: Acetylcholinesterase (AChE) small molecule antagonists: enzyme-based qHTS assay with human liver microsomes (AID 1347399). Further: nearly all actives have a fitted effect of over 60% in size. Particulars: Potency: qHTS inhibition; outcome: qHTS inhibition; series mostly up to 115 µM; activity change, negative = inhibition: at the top concentration. The essentials:
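Recombinant human AChE (50 mU/mL in the enzyme mix) and human liver microsomes (0.25 mg/mL final) were preincubated with compound and NADPH (0.25 mg/mL final) for 30 min at 37 C. Acetylthiocholine/DTNB was then added; thiocholine was read colorimetrically after 10 min at room temperature.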
In general terms: In qHTS, concentration-response curves come from the screen itself.
Turning to `CC1(C)C2=CCCC(C)(C)[C@]23CC[C@H]1C3`, the “activity change, negative = inhibition” value was -1.53% (inactive).
Regarding `CCCCCOC(=O)Nc1nc(=O)n([C@@H]2O[C@H](C)[C@@H](O)[C@H]2O)cc1F`, the “activity change, negative = inhibition” value was 0.31% [at 53 µM] (inactive).
As for `NC(CSCC(=O)O)C(=O)O` (stereo not given), the “activity change, negative = inhibition” value is 1.01% [at 53 µM] (inactive).
Regarding `CN(C/C=C/C#CC(C)(C)C)Cc1cccc2ccccc12`, the “activity change, negative = inhibition” value is 0.29% [at 53 µM] (inactive).
For the molecule `CC1=C(/C=C/C(C)=C/C=C/C(C)=C/C(=O)Nc2ccc(O)cc2)C(C)(C)CCC1`, the Potency result was “inactive”.
In the case of `C=C(C)C(=O)O`, the Potency entry was “inactive”.
As to `CCCc1c2oc(C(=O)O)cc(=O)c2cc2c(=O)cc(C(=O)O)n(CC)c12`, the “activity change, negative = inhibition” value is -0.973% [at 53 µM] (inactive).
Regarding `CCN(CC)CCOC(=O)C(c1ccccc1)C1CCCCC1` (stereo not given), the “activity change, negative = inhibition” value was -0.924% [at 53 µM] (inactive).
On to `CCCCCCCC/C=C\CCCCCCCC(=O)OC`, for which the “activity change, negative = inhibition” value was -1.71% (inactive).
In the case of `NCCCN(CCO)CCO`, the “activity change, negative = inhibition” value is -1.99% (inactive).
On to `CNC(=O)c1cc(Oc2ccc(NC(=O)Nc3ccc(Cl)c(C(F)(F)F)c3)cc2)ccn1`, for which the “activity change, negative = inhibition” value is 4.87% [at 53 µM] (inactive).
In the case of `FB(F)F`, the “activity change, negative = inhibition” value is 0.162% (inactive).
Consider `Nc1ccc(N=Nc2ccccc2)c(N)n1`, for which the Potency entry was “inactive”.
As to `CN(C)CCOC(c1ccccc1)c1ccc(Br)cc1` (stereo not given), the “activity change, negative = inhibition” value was 0.443% [at 53 µM] (inactive).
In the case of `CCn1ccc(NS(=O)(=O)c2ccc(N)cc2)nc1=O`, the “activity change, negative = inhibition” value is -0.168% [at 53 µM] (inactive).
On to `N/C(=N\N=C\c1ccc(Cl)cc1)N/N=C/c1ccc(Cl)cc1`, for which the “activity change, negative = inhibition” value was 1.18% [at 53 µM] (inactive).
Still for that read-out and setting: as for `CC(C)N(C)C`, the figure is -0.324% (inactive); as for `CN1CCN(C2Cc3ccccc3Sc3ccc(Cl)cc32)CC1` (stereo not given), 1.51% [at 53 µM] (inactive).
Take `O=S(=O)(O)c1ccc2ccccc2c1`: the Potency result was “inactive”.
Turning to `COc1ccccc1N1CCN(CCCCNC(=O)c2ccc(-c3ccc(C(C)=O)cc3)cc2)CC1`, the “activity change, negative = inhibition” value was -0.756% [at 53 µM] (inactive).
In the case of `CCN(CC#N)c1cccc(C)c1`, the “activity change, negative = inhibition” value is -1.08% (inactive).
For the molecule `COc1ccc2[nH]cc(CCNC(C)=O)c2c1`, the Potency result was “inactive”.
For `Cc1cc(SC2=C(O)C[C@@](CCc3ccc(N)cc3)(C(C)C)OC2=O)c(C(C)(C)C)cc1CO`, the “activity change, negative = inhibition” value was -2.33% (inactive).
Still for that read-out and setting: the value for `NC(=O)NC(=O)Cc1ccccc1` was 1.18% [at 53 µM] (inactive).
Consider `C1CCCNCC1`, for which the Potency entry is “inactive”.
In the case of `CN=C(NC#N)NCCSCc1nc[nH]c1C`, the Potency result was “inactive”.
As to `NC[C@H](O)c1ccc(O)c(O)c1`, the Potency entry is “inactive”.
For `CN1CC(=O)N/C1=N/C(=O)Nc1cccc(Cl)c1`, the “activity change, negative = inhibition” value is 0.168% [at 53 µM] (inactive).
In the case of `O=C1CC2CC1C1CCCC21` (stereo not given), the “activity change, negative = inhibition” value is 0.18% (inactive).
As for `C=C(C)C(=O)OCC(C)C`, the Potency entry is “inactive”.
Regarding `CC1=CC(=O)CC(C)(C)C1`, the Potency result is “inactive”.
On to `N#C[C@@H]1CC(F)(F)CN1C(=O)CNC1CC2CCC(C1)N2c1ncccn1` (stereo not given in full), for which the “activity change, negative = inhibition” value was 0.594% (inactive).
Consider `COc1ccc2c(c1)c(CC(=O)OC/C=C(\C)CC/C=C(\C)CCC=C(C)C)c(C)n2C(=O)c1ccc(Cl)cc1`, for which the “activity change, negative = inhibition” value was 0.402% [at 53 µM] (inactive).
The same measure, in the same setting: the value for `CCC(=O)c1cccc(Cl)c1` was -1.06% (inactive); that for `CCCCCCCCCCCC[N+](C)(C)CC(=O)[O-]` was 1.3% (inactive).
Consider `[O-]/[N+](=N\O)c1ccccc1`, for which the Potency result is “inactive”.
For `Cc1c(F)c(N2CCNC(C)C2)cc2c1c(=O)c(C(=O)O)cn2C1CC1` (stereo not given), the “activity change, negative = inhibition” value was -1.75% [at 53 µM] (inactive).
The same measure, in the same setting: the value for `CNS(=O)(=O)CCc1ccc2[nH]cc(C3CCN(C)CC3)c2c1` was -0.669% [at 53 µM] (inactive); that for `CC(=O)O[C@H]1CC[C@@]2(C)C(=CC[C@@H]3[C@@H]2CC[C@]2(C)C(C(C)=O)=CC[C@@H]32)C1` was -1.76% [at 53 µM] (inactive).
As for `O=C1OCCN1/N=C/c1ccc([N+](=O)[O-])o1`, the “activity change, negative = inhibition” value is 1.18% [at 53 µM] (inactive).

The record behind these values is PubChem BioAssay (Tox21).
